Records with an inconclusive call do not appear. The source made the active and inactive calls. Unless noted, calls come from the whole dose curve; as a rule, active = well fitted curve in the direction sought with a large enough effect in the repeat runs; inconclusive = weak or mixed curves; inactive = no such curve, though single readings can be large; an effect the other way counts as inactive or inconclusive.
How the values were obtained:
[1] = qHTS assay for small molecules that induce genotoxicity in human embryonic kidney cells expressing luciferase-tagged ATAD5 (AID 651632); note: nearly all actives have a fitted effect of over 15% in size
Outline: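 Reporter cells (HEK293T) express luciferase-tagged ATAD5, a protein that accumulates after DNA damage. Treat 16 hr at 37C/5% CO2, add Amplite, wait 30 min at RT, and read luminescence.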

[2] = qHTS assay for small molecule agonists of the p53 signaling pathway - cell viability (AID 651633; calls by dose curve; note: nearly all actives have a fitted effect of over 30% in size; note: potency is the fitted concentration of half-maximal effect)
Outline: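 p53RE-bla cells, seeded at 4,000 per well and rested 5 h at 37 C/5% CO2, received compounds in DMSO for 16 h at 37 C. CellTiter-Glo was then added, and luminescence was read after 30 min at room temperature to gauge cytotoxicity.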

[3] = qHTS assay for small molecules that induce genotoxicity in human embryonic kidney cells expressing luciferase-tagged ATAD5 - cell viability (AID 651634; calls by dose curve; note: nearly all actives have a fitted effect of over 25% in size; note: potency is the fitted concentration of half-maximal effect)
Outline: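 Seeding of 2,000 HEK293T ATAD5-luciferase cells per well preceded pin-tool compound transfer. Plates sat 15.5 hr at 37C under 5% CO2, then fluorescence was read after 30 min with CellTiter-Fluor.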

[4] = qHTS assay for small molecule disruptors of the mitochondrial membrane potential - cell viability (AID 720634; calls by dose curve;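 note: human HepG2 liver cancer cells; nearly all actives have a fitted effect of over 20% in size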)
Outline: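 Measuring cytotoxicity alongside mitochondrial potential, the screen quantified ATP by luminescence in HepG2 cells after 1 hr compound incubation and a 30 min room-temperature CellTiter-Glo step.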

[5] = qHTS assay to test for compound auto fluorescence at 590 nm (red) in HepG2 cells (AID 720674)
Outline: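 Compound auto-fluorescence is scored relative to Rose Bengal sodium, measured at 540/590 nm in live HepG2 cultures after 1 hr compound contact (37 C, 5% CO2).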

[6] = qHTS assay to test for compound auto fluorescence at 535 nm (green) in HepG2 cells (AID 720675)
[7] = qHTS assay to test for compound auto fluorescence at 460 nm (blue) in HEK293 cells (AID 720678)
Outline: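 Blue read-out at excitation 405 nm and emission 460 nm follows overnight compound exposure of HEK293 cells at 37C in 5% CO2. Activity is given as auto fluorescence equivalency to triamterene.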

[8] = qHTS assay to test for compound auto fluorescence at 535 nm (green) in HEK293 cells (AID 720680)
[9] = qHTS assay to test for compound auto fluorescence at 460 nm (blue) in HEK293 cell free culture (AID 720681)
Outline: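 Test compounds were pinned into cell-free culture medium (DMEM with 10% FBS) and fluorescence was read directly at Ex/Em 405/460 nm. Signals were expressed as fluorescence equivalents of triamterene, with DMSO vehicle as control.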

[10] = qHTS assay to test for compound auto fluorescence at 590 nm (red) in HEK293 cell free culture (AID 720683)
Outline: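 Tox21 10K library compounds were pinned into cell-free DMEM with 10% FBS and fluorescence was read at excitation 540 nm. Activity is expressed as Rose Bengal sodium equivalency.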

[11] = qHTS assay to test for compound auto fluorescence at 590 nm (red) in HepG2 cell free culture (AID 720684)
Outline: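 Measured in medium alone (MEM containing 10% FBS) following pintool addition of compound; emission at 590 nm with 540 nm excitation, referenced to Rose Bengal sodium.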

[12] = qHTS assay to test for compound auto fluorescence at 460 nm (blue) in HepG2 cell free culture (AID 720685)
Outline: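 Compound (23 nL) or DMSO pinned into cell-free MEM with 10% FBS; blue fluorescence read at 405/460 nm excitation/emission, expressed as auto-fluorescence equivalency to triamterene.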

[13] = qHTS assay to test for compound auto fluorescence at 535 nm (green) in HepG2 cell free culture (AID 720686)
[14] = qHTS assay to test for compound auto fluorescence at 460 nm (blue) in HepG2 cells (AID 720687)
Outline: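 Cells (2,000/well in MEM with 10% FBS) attached overnight at 37 C, then were exposed to compound or DMSO for 1 hr at 37 C, 5% CO2. Fluorescence read at Ex/Em 405/460 nm, expressed as triamterene-equivalent signal.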

[15] = target: Glucocorticoid receptor (Homo sapiens) (UniProt P04150); assay: qHTS assay to identify small molecule agonists of the glucocorticoid receptor (GR) signaling pathway (AID 720691; active = well fitted activation curve with a large enough effect in the signal ratio in the repeat runs, not every such curve was filed as active; the % refers to the signal ratio); settings: GR-bla HeLa, beta-lactamase reporter ratio, 18 h; activation: at 62.4 µM (top of the series) unless noted
Glucocorticoid receptor (Homo sapiens), sequence (P04150 whole entry, looked up): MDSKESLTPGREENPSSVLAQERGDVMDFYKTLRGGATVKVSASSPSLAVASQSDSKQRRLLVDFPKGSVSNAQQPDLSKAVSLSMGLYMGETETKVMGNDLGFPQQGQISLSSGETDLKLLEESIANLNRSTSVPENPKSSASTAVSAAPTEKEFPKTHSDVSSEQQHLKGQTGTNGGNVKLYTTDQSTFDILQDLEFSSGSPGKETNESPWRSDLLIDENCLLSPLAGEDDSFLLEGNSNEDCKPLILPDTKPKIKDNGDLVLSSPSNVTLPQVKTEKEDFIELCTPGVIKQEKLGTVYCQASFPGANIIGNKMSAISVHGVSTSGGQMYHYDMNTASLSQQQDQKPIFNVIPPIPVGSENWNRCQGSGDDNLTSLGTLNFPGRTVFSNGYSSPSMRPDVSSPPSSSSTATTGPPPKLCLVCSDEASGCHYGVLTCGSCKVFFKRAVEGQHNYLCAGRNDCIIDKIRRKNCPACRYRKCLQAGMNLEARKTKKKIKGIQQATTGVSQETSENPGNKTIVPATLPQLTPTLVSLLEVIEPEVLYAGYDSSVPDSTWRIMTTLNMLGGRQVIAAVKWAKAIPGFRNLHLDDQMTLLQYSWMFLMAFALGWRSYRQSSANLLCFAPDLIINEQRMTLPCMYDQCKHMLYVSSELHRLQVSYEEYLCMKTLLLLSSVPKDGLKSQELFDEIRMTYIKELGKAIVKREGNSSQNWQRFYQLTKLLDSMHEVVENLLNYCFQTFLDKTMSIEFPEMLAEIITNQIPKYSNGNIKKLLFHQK
Outline: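 Reporter read-out: fluorescence intensity following 2 h room-temperature LiveBLAzer B/G FRET substrate loading. Prior step: GR-bla HeLa cells held 4 h, then treated 18 h at 37 C.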

[16] = qHTS assay to test for compound auto fluorescence at 590 nm (red) in HEK293 cells (AID 720679)
Outline: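 Red channel, Ex/Em 540/590nm; signal expressed as equivalency to Rose Bengal sodium. HEK293, 2,000 cells/well, 10% dialyzed FBS; 23 nL compound pinned after 4-5 hr attachment; overnight 37C/5% CO2 before reading.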

[17] = qHTS assay to test for compound auto fluorescence at 535 nm (green) in HEK293 cell free culture (AID 720682)
Outline: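 Measurement is a direct plate read of green fluorescence (485 nm in, 535 nm out) after compound addition to serum-supplemented DMEM lacking cells, with fluorescein used to express intensities.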

[18] = target: Glucocorticoid receptor (Homo sapiens) (UniProt P04150); assay: qHTS assay to identify small molecule antagonists of the glucocorticoid receptor (GR) signaling pathway (AID 720692; active = well fitted inhibition curve with a large enough effect in the signal ratio in the repeat runs, not every such curve was filed as active; the % refers to the signal ratio)
Outline: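 Dexamethasone (5 nM final) stimulated a stably integrated GRE-beta-lactamase reporter in HeLa cells during 18 h co-incubation with compounds; signal was quantified as fluorescence intensity of B/G FRET substrate after 2 h.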
% is set by controls: 0 for no effect and ±100 for the full control effect.

CN1CCC(=C2c3ccccc3Sc3ccccc32)CC1
active: Potency [2] 29.8 µM | Potency [3] 26.6 µM
inactive: Potency [1] | Potency [4] | Potency [5] | Potency [6] | outcome [7] | outcome [8] | outcome [9] | Potency [10] | Potency [11] | outcome [12] | Potency [13] | outcome [14] | Potency [15]

NCCCN1CCOCC1
inactive: Potency [1] | Potency [2] | Potency [3] | Potency [4] | Potency [6] | outcome [7] | Potency [16] | outcome [9] | outcome [17] | Potency [10] | Potency [11] | outcome [12] | Potency [13] | outcome [14] | Potency [18]

C[C@H]1C[C@H]2[C@@H]3CCC4=CC(=O)C=C[C@]4(C)[C@@]3(Cl)[C@@H](O)C[C@]2(C)[C@@]1(O)C(=O)CO
inactive: Potency [1] | Potency [2] | Potency [3] | Potency [4] | Potency [5] | Potency [6] | outcome [7] | Potency [16] | outcome [9] | outcome [17] | Potency [10] | Potency [11] | outcome [12] | Potency [13] | outcome [14]

O=C(O)c1nc(Cl)c(Cl)c(Cl)c1Cl
inactive: Potency [1] | Potency [2] | Potency [3] | Potency [4] | Potency [5] | Potency [6] | outcome [7] | outcome [9] | outcome [17] | Potency [11] | outcome [12] | Potency [13] | outcome [14] | Potency [15]

COCC(C)OC(C)=O (configuration not stated)
inactive: Potency [1] | Potency [2] | Potency [3] | Potency [4] | Potency [5] | Potency [6] | outcome [7] | Potency [16] | outcome [9] | outcome [17] | Potency [10] | Potency [11] | outcome [12] | Potency [13] | outcome [14] | Potency [18]

CCC(=O)O[C@]1(C(=O)CCl)[C@@H](C)C[C@H]2[C@@H]3CCC4=CC(=O)C=C[C@]4(C)[C@@]3(F)[C@@H](O)C[C@@]21C
inactive: Potency [1] | Potency [2] | Potency [3] | Potency [4] | Potency [5] | Potency [6] | outcome [7] | Potency [16] | outcome [9] | outcome [17] | Potency [11] | outcome [12] | Potency [13]

CCOC(=O)COC(=O)c1cc(Oc2ccc(C(F)(F)F)cc2Cl)ccc1[N+](=O)[O-]
inactive: Potency [1] | Potency [2] | Potency [3] | Potency [6] | outcome [7] | Potency [16] | outcome [8] | outcome [9] | outcome [17] | Potency [11] | outcome [12] | Potency [13] | outcome [14]

CN(C)CCN(Cc1ccc(Cl)cc1)c1ccccn1
inactive: Potency [1] | Potency [3] | Potency [4] | fluorescence, relative to Rose Bengal [5] 0.0058% [at 18.6 µM] | fluorescence, % of fluorescein control [6] 0.0171% [at 18.6 µM] | fluorescence, % of triamterene [7] 0.037% [at 18.6 µM] | fluorescence, % of fluorescein [8] 0.0009% [at 18.6 µM] | fluorescence, % of fluorescent control [9] -0.0429% [at 18.6 µM] | activity change [17] 2e-05% [at 18.6 µM] | fluorescence, % of fluorescent control [10] -0.237% [at 18.6 µM] | fluorescence, % of Rose Bengal [11] 0.0021% [at 18.6 µM] | fluorescence, % of fluorescent control [12] 0.027% [at 18.6 µM] | fluorescence, % of fluorescein control [13] -0.14% [at 18.6 µM] | fluorescence, % of fluorescent control [14] -0.0264% [at 18.6 µM] | Potency [15] | Potency [18]
